# Reference: PubChem BioAssay AID1942 (Johns Hopkins Ion Channel Center, 2009)
# Out of some 2,400 compounds screened, about 580 (24%) were called active.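 Rule for the calls: active = activity change at or above the mean plus 3 SD of buffer wells without dofetilide, per plate; inactive = the rest.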 Not all results are given here.
# Target: Potassium voltage-gated channel subfamily KQT member 2 (Rattus norvegicus) (UniProt O88943)
# Assay: rat KCNQ2 channel activation by compounds alone, confirmation, counter-screen for hERG block protector project, cell-based, CHO, FluxOR thallium flux (AID 1942);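 note: normalized value minus buffer-control mean plus three SD of buffer wells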
# Details: CHO-KCNQ2 cells, FluxOR thallium flux fluorescence; at 10 µM; stronger effect = higher value
# Sequence of Potassium voltage-gated channel subfamily KQT member 2 (Rattus norvegicus) (O88943 whole entry, looked up): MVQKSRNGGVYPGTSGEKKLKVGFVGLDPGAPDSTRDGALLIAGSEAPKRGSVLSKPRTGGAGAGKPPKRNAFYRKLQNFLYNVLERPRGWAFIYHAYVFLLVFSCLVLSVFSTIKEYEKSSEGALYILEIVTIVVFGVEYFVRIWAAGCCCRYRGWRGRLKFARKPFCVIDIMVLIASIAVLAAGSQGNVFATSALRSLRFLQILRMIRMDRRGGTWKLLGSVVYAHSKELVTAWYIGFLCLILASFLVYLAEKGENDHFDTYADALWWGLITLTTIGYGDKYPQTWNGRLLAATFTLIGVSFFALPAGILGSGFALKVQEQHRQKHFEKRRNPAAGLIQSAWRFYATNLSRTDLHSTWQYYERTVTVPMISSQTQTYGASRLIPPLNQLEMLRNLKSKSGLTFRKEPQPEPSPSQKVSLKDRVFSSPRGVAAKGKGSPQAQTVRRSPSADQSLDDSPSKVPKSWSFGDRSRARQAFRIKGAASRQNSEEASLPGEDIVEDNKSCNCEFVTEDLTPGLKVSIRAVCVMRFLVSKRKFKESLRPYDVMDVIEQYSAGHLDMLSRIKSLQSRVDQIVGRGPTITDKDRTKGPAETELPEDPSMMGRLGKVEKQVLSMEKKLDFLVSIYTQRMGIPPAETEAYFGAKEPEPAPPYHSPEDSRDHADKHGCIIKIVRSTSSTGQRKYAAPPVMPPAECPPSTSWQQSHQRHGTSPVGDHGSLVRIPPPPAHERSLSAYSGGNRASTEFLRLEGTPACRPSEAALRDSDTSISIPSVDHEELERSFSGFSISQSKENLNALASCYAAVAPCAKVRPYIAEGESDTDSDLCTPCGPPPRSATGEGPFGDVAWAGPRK
row,Compound,"activity change, less the hit threshold"
1,Nc1nnc(SCC(=O)OCc2ccc(F)cc2)s1,-16.7% (inactive)
2,CC1CCCC(C(=O)OCc2ccccc2)N1 (stereo not given),-16.7% (inactive)
3,CC(C)C12CN3CC(C(C)C)(CN(C1)C31C(=O)Nc3ccccc31)C2=O (stereo not given),-24.3% (inactive)
4,Cc1cccc(N2CCN(C(=O)C3CCN(S(=O)(=O)c4cccnc4)CC3)CC2)c1C,-14.6% (inactive)
5,S=c1nc(-c2ccc(Br)cc2)[nH]c2ccccc12,100% (active)
6,CCCNS(=O)(=O)c1ccc(OCC(=O)Nc2ccc3c(c2)OCCO3)cc1,-11.5% (inactive)
7,CCN(CC)C(=O)CN1C(=O)c2cccc3cccc(c23)C1=O,-24.8% (inactive)
8,O=C(NC(=S)NCCc1ccc(Cl)cc1)c1ccco1,-7.7% (inactive)
9,Fc1cccc(C2NN=C(c3ccccc3)S2)c1 (stereo not given),-7.2% (inactive)
10,O=C(CSc1nc2cc(Cl)ccc2s1)c1cc2ccccc2o1,-2% (inactive)
11,O=C1NC2(CCCCCC2)C(=O)N1Cc1ccccc1,-17.6% (inactive)
12,Oc1c(Cl)cc(CN2CCCCC2)c2cccnc12,-12.8% (inactive)
13,O=C(NC(=S)NCCC1=CCCCC1)c1ccco1,42.7% (active)
14,Cc1ccc(/C=N/N2C(=O)c3ccccc3NC2c2ccc(C)cc2)cc1 (stereo not given),-15.6% (inactive)
15,COc1ccc(-c2cc(C(=O)N3CCCC3)no2)cc1,-9% (inactive)
16,Oc1c(N=NC(=S)Nc2ccccc2F)c2ccccc2n1Cc1ccccc1F,-12.8% (inactive)
17,CCOc1ccc(-n2c(C)c(C(C)=O)c3cc(O)ccc32)cc1,-2.3% (inactive)
18,CCOC(=O)N1CCN(c2c(-c3ccc(C)c(C)c3)c(=O)c2=O)CC1,-10.9% (inactive)
19,COC(=O)C1CCCN1C(=O)COc1ccc(Cl)cc1Br (stereo not given),8.6% (active)
20,C/C(=C\C(=O)c1ccccc1)NNC(=O)c1ccc(Cl)cc1,-3.2% (inactive)
21,O=C(O)Cn1cc(CN2CCOCC2)c2ccccc21,-20.4% (inactive)
22,Cc1nc(-c2ccccc2)cn(O)c1=O,-1% (inactive)
23,Cc1oc(/N=C/c2ccc(F)cc2)c(C#N)c1C,-16.1% (inactive)
24,O=c1c2[nH]c3ccccc3c2nc2n1CCCS2,9.5% (active)
25,COc1ccc(CCNS(=O)(=O)c2csc(C(N)=O)c2)cc1OC,-18.8% (inactive)

row,Compound,"activity change, less the hit threshold"
1,COC(=O)c1sc(NC(=S)NC(=O)c2ccccc2F)nc1C,11.7% (active)
2,CC(C)c1nc2sc3c(=S)nc[nH]c3c2c2c1CCC2,14.2% (active)
3,C=CCNC(=O)c1ccccc1NC(=O)COc1ccc(OC)cc1,-11.7% (inactive)
4,Cc1ccc(NC(=O)c2ccc3c(c2)OCO3)cc1Cl,-14.7% (inactive)
5,Cc1cccc(C(=O)NC(=S)N(C)C2CCCCC2)c1,18.5% (active)
6,CC(=O)Nc1ccccc1NC(=O)C/C(C)=N/NC(=O)c1ccc([N+](=O)[O-])c(Cl)c1,-19% (inactive)
7,Cc1ccc(S(=O)(=O)NC(=S)NC2CCCCC2)cc1,-11.5% (inactive)
8,O=C(c1csc(Nc2ccccc2Cl)n1)N1CCCC1,-14.5% (inactive)
9,O=c1c(-c2ccc(Cl)cc2)[n+]([O-])c2ccccc2n1O,92.9% (active)
10,Cc1[nH]n2c(=O)cc(C(C)C)nc2c1-c1ccccc1,-3.3% (inactive)
11,COc1ccc(C(=O)O/N=C(\N)c2ccccn2)cc1[N+](=O)[O-],-10.2% (inactive)
12,O=C(Nc1ccccc1C(=O)O)c1ccc(NC(=O)C2CC2)cc1,-20.5% (inactive)
13,CCc1cc2c(=O)n(CCC(C)C)c(=S)[nH]c2s1,54% (active)
14,c1ccc2c(c1)c1ccccc1n1c(-c3ccc4c(c3)OCO4)nnc21,-10% (inactive)
15,CN(C)NC(=O)C(NC(=O)c1ccc(N)cc1)C12CC3CC(CC(C3)C1)C2 (stereo not given),-13.9% (inactive)
16,C=CCNc1sc(C(=O)C(C)(C)C)c(N)c1C#N,-15.5% (inactive)
17,CC(=O)c1c(N)[nH]c(-c2ccccc2)nc1=S,-0.2% (inactive)
18,COc1cc(C(=O)NCc2ccc(-c3nc4ccccc4o3)cc2)cc(OC)c1OC,-13.9% (inactive)
19,O=S(=O)(Nc1nc(-c2sccc2Cl)cs1)c1cc(Cl)ccc1Cl,105% (active)
20,CCCOc1ccc(OC(=O)c2ccc(Br)o2)cc1,6.3% (active)
21,CCc1nnc(NC(=O)c2cccc(S(=O)(=O)N3CCN(c4ccccc4)CC3)c2)s1,-21.2% (inactive)
22,Cn1c(=O)[nH]c(=O)c2c1nc(CN1CCN(c3ccccc3F)CC1)n2CCCc1ccccc1,-12.9% (inactive)
23,CCc1nnc(NC(=O)c2cccc(C(=O)Nc3nnc(CC)s3)n2)s1,-22.2% (inactive)
24,CC1CCCCC1NC(=S)NC(=O)c1cccs1 (stereo not given),27.8% (active)
25,O=C(COc1coc(CN2CCc3ccccc3C2)cc1=O)Nc1cccc(Cl)c1,-26% (inactive)
